Compound activity: PubChem BioAssay, National Center for Advancing Translational Sciences (NCATS)
Shiga inhibitor = A qHTS for Small Molecule Inhibitors of Shiga Toxin; Vero cells, Shiga toxin protein synthesis inhibition reporter; inhibition, % at 38.7 µM; 290,000 compounds, 9.2% hits; AID 2315, 2010; in the data active means inhibition mostly above about 28%, no sharp cut-off; inactive means mostly below about 43%; further: 0% is about no effect
CHX counter = Cycloheximide Counterscreen for Small Molecule Inhibitors of Shiga Toxin; cell reporter, cycloheximide protein synthesis inhibition counterscreen; max response, %; 300,000 compounds, 12% hits; in the data active means max response mostly above about 13%, no sharp cut-off; inactive means mostly below about 14%; further: read at 38.3 µM for the half of the compounds with a filed dose; 0% is about no effect
Pf growth 48h = Primary qHTS for delayed death inhibitors of the malarial parasite plastid, 48 hour incubation; P. falciparum luciferase growth in erythrocytes, 48 h; Potency, µM (doses to about 28.7 µM), inactives show at the top dose activity change, negative = inhibition, actives largely listed as inhibitors; 310,000 compounds, 5.9% hits; active means well fitted inhibition curve with a large enough effect; inconclusive means small, poorly fitted or top-dose-only effect, or another doubt; inactive means no such curve, though single readings can be large or run the other way; further: potency means the concentration at half of the fitted maximal effect; on the % scale 0 is the no-effect control and ±100 the full control effect
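Erythrocytes infected with P. falciparum carrying an integrated firefly luciferase reporter (2% hematocrit, 0.1% parasitemia final) were exposed to compounds in RPMI 1640 with 0.5% Albumax at 37 C, 5% CO2. Growth inhibition was scored as reduced luminescence.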
NS1 inh = qHTS Assay for Inhibitors of Influenza NS1 Protein Function. 270,000 compounds, 0.4% hits. Potency, µM (highest dose often 46.1 µM), for the others: top-dose activity, positive = more growth; further: potency means the concentration at half of the fitted maximal effect; actives are rising curves; nearly all actives have a fitted effect of over 50% in size
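OD600 was taken as the measure of yeast growth restored by compound in an NS1-expressing S. cerevisiae strain. Cells had been washed out of glucose medium and diluted 1:100 into galactose -URA medium, pH 6.0.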
SARS PLP yeast = qHTS of Yeast-based Assay for SARS-CoV PLP | S. cerevisiae expressing SARS-CoV PLpro, growth rescue | Potency, µM (highest dose often 32.9 µM), for inactives: at the top dose activity, positive = growth rescue, actives largely listed as activators | 330,000 compounds, 0.19% hits | AID 485353, 2010; further: potency means the concentration at half of the fitted maximal effect; 0% is about no effect; nearly all actives have a fitted effect of over 55% in size
Pf growth 96h = Primary qHTS for delayed death inhibitors of the malarial parasite plastid, 96 hour incubation; P. falciparum luciferase reporter growth, 96 h; Potency, µM (doses to about 28.7 µM), for the others: at the highest dose activity change, negative = inhibition, most hits filed as inhibitors; 320,000 compounds, 6.9% hits; active means well fitted inhibition curve with a large enough effect; inconclusive means small, poorly fitted or top-dose-only effect, or another doubt; inactive means no such curve, though single readings can be large or run the other way; further: potency means the concentration at half of the fitted maximal effect; on the % scale 0 is the no-effect control and ±100 the full control effect
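P. falciparum expressing integrated firefly luciferase, in erythrocytes at 2% hematocrit, 0.05% parasitemia, incubated with compounds 96 h at 37 C, 5% CO2. Growth inhibition read as loss of luminescence; two-generation exposure targets delayed-death apicoplast inhibitors.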
Starred values were filed as active, the others as inactive; i = inactive; ? = inconclusive; · = no result shown; [ ] = dose if it differs, or a comment. In the library only some 21% were active in any assay of this set; here they are far more common. Unless noted, the call rests on the fitted dose curve.

SMILES | Shiga inhibitor | CHX counter | Pf growth 48h | NS1 inh | SARS PLP yeast | Pf growth 96h
COc1nc(Nc2ccc(C(C)=O)cc2)nc(OC)n1 | 52.8* | 18.0* | 14.7µM* | 12.2% | -2.5% | -8.1%
COc1ccc(OC)c(NC(=O)CC2SC(=Nc3ccccc3)N(CCc3ccccn3)C2=O)c1 (stereo not given) | -10.6 | 7.4 | 14.7µM* | 5.4% | -15.9% | 4.65µM*
COc1ccc(-c2cc(C(=O)NCc3ccco3)c3ccccc3n2)cc1 | 27.5 | 14.3* | ? | -14.1% | -5.3% | 3.29µM*
CC(=O)Oc1ccc2ccccc2c1C(NC(=O)Cc1ccccc1)c1ccccc1 (stereo not given) | 1.1 | 8.1 | 4.15µM* | 2.3% | -10.9% | ?
COc1ccc([C@H]2CC(=O)C=C(c3ccc(OC)cc3OC)C2)cc1 | · | · | 14.4% | · | 0.0% | -26.3%
CC(C)c1ncc([N+](=O)[O-])n1C | · | · | -2.2% | · | · | -0.1%
CCOc1ccc(C(=O)NC(Cc2ccccc2)C(=O)OC)cc1 (stereo not given) | 73.4* | 41.2* | 162.8% | -25.6% | -8.7% | 127.7%
CCCCn1nc(C(=O)Nc2cc(C(F)(F)F)ccc2N2CCOCC2)ccc1=O | · | · | 11.7µM* | · | 0.7% | ?
CCN(CC(=O)Nc1ccc(NC(C)=O)cc1)C(=O)/C=C/c1cn(Cc2ccccc2)nc1-c1cccnc1 | · | · | ? | · | -3.4% | 10.4µM*
CNc1nc(C)c(C(=O)OCc2ccccc2)s1 | 93.3* | 29.0* | 61.8% | -55.4% | -8.7% | 0.0%
CCc1cc(Cn2nc(-c3ccccc3)cc2C(=O)NCc2ccccc2OC)on1 | · | · | 10.4µM* | · | -13.2% | ?
COc1cc(O)c(C(CCN2CCCC2)c2ccc(N(C)C)cc2)c(OC)c1 (stereo not given) | -7.8 | -2.1 | 2.94µM* | -16.0% | 0.6% | 3.29µM*
O=C1c2ccccc2C(=O)c2c1cccc2N(CCO)CCO | 15.2 | 12.9 | 26.0% | 6.8% | -6.0% | 16.5%
Cc1nn(CC#N)c(=O)n1-c1ccccc1 | -29.5 | -1.0 | 1.6% | 5.7% | -0.3% | ·
COc1ccc2c(c1)NP(=S)(Oc1ccccc1)N2 (stereo not given) | 86.0* | 64.0* | 76.1% | -0.2% | -5.4% | 103.3%
CCOCC(=O)Nc1cc(C(=O)Nc2ccccc2)ccc1Cl | 18.2 | 13.9 | 45.7% | -36.4% | -8.8% | 105.1%
CC1CCCCN1S(=O)(=O)c1ccc2c(c1)CCN2C(=O)C1CCC1 (stereo not given) | -16.6 | -3.8 | ? | -41.5% | 0.4% | ?
Cc1cccc(C(=O)NCC(=O)N2CCN(S(=O)(=O)/C=C/c3ccccc3)CC2)c1 | · | · | ? | · | 1.6% | -22.6%
C=CCc1c(C)nc(C)nc1N/N=C/c1ccccc1O | 14.6 | 8.1 | ? | -7.0% | -2.4% | ?
N#C/C(=C/c1ccco1)c1nc2ccccc2s1 | 118.6* | 94.4* | 31.5% | 5.7% | -28.9% | -12.3%
Cc1ccccc1NC(=O)COc1ccc2c(c1)OC(C)(C)CC2=O | 33.8* | 37.6* | 78.8% | 0.5% | -0.7% | 40.2%
O=S(=O)(/N=C(/c1ccc(Cl)cc1)N1CCOCC1)c1ccc(Cl)cc1 | -19.6 | -1.7 | 6.7% | 3.1% | -8.0% | 3.8%
COc1ccccc1/C=C/C(=O)NCc1ccccn1 | 16.2 | 10.2 | 12.8% | -2.1% | -1.2% | 14.3%
O=C(c1ccc2c(=O)n(Cc3ccccc3)c(=S)[nH]c2c1)N1CCOCC1 | -7.8 | -7.3 | 2.8% | -2.2% | 2.9% | ?
Cc1cc(C)n(/N=C/c2ccc(C(C)C)cc2)c(=O)c1C#N | 11.5 | 19.9 | 1.85µM* | -34.7% | -6.9% | ?
Cc1csc(Nc2cccc3ccccc23)n1 | 97.1 | 20.9* | 5.6% | · | -6.7% | 26.8%
